Measured values published in PubChem BioAssay (NCATS).
Several values for one entry are separate records, joined by “and”; a condition that tells them apart may be missing. Identical values can stand only once. Results filed as inconclusive are left out. Activity calls are given as the source filed them. Calls come from the whole dose curve; as a rule, active = well fitted curve in the direction sought with a large enough effect in the signal ratio, with a control signal flat; inconclusive = small, poorly fitted or top-dose-only effect, or a change in a side signal; inactive = no such curve, though single readings can be large or run the other way; the % refers to the signal ratio. Peptide text beside a SMILES is read from it.

target: Glucocorticoid receptor (Homo sapiens) (UniProt P04150); assay: qHTS assay for small molecule agonists of glucocorticoid receptor signaling (AID 588532); conditions: HeLa MMTV-bla, beta-lactamase ratio, agonist, 18 h; active compounds read high; percent of dexamethasone control, DMSO zero
From the text: NIH Chemical Genomics Center [NCGC] U.S. Environmental Protection Agency [EPA] National Institutes of Environmental Health Sciences [NIEHS] National Toxicology Program [NTP] NCGC Assay Overview The Glucocorticoid receptor (GR), a nuclear receptor subfamily member and its natural ligands includes […] etc. The GR is a validated drug target for inflammation. GR ligands such as dexamethasone are clinically available as anti-inflammatory drugs. Glucocorticoids implicate role in carbohydrate, protein and lipid metabolisms and programmed cell death. They are also a component of many chemotherapy regimens for the treatment of leukemias, lymphomas, and myelomas because of their role in the induction of apoptosis.
NCGC Assay Protocol Summary Using a beta-lactamase reporter-gene under control of glucocorticoid response element (GRE), a cell-based assay [CellSensor MMTV-bla HeLa cell line assay developed by Invitrogen] was used to measure GR ligands signaling. CellSensor MMTV-bla HeLa cells were used with assay medium containing 1% charcoal/dextran treated FBS, 0.1 mM NEAA, 1 mM sodium pyruvate and 25mM HEPES. The assay was performed in clear bottom black Greiner 1536-well plates. Dexamethasone and Mifepristine were used in the screen as agonist and antagonist positive controls respectively. Library compounds were measured for their ability to stimulate the reporter gene activity. Compounds were screened in a titration series in 1536-well format. The fluorescence intensity (405 nm excitation, 460/530 nm emission) was measured using an EnVision plate reader. Data was normalized relative to Dexamethasone control (0.1 uM, 100%), and DMSO only wells (basal, 0%). Concentration-response titration points for each compound were fitted to the Hill equation yielding concentrations of half-maximal stimulation (EC50) and maximal response (efficacy) values. qHTS protocol for GR beta-lactamase assay in agonist mode [Step] [Parameter] [Value] [Description] 1. Reagent; 6 uL; 1500 cells/well 2. Incubation; 37 C for 3-5 hrs 3. Compounds; 23 nL; 0.59 nM to 92 uM 4. Controls (Dexamethasone); 23 nL, - One column with dose response, start 4.6uM, 1:3 dilutions in duplicates - Final concentrations of 0.1 uM and 2 nM in two columns 5. Incubation; 37 C for 18 hrs 6. Detection reagent; 1 uL of CCF4-dye 7. Incubation; RT for 2 hrs 8. Detection; Fluorescence; Envision plate reader

Sequence of Glucocorticoid receptor (Homo sapiens) (P04150 whole entry, looked up): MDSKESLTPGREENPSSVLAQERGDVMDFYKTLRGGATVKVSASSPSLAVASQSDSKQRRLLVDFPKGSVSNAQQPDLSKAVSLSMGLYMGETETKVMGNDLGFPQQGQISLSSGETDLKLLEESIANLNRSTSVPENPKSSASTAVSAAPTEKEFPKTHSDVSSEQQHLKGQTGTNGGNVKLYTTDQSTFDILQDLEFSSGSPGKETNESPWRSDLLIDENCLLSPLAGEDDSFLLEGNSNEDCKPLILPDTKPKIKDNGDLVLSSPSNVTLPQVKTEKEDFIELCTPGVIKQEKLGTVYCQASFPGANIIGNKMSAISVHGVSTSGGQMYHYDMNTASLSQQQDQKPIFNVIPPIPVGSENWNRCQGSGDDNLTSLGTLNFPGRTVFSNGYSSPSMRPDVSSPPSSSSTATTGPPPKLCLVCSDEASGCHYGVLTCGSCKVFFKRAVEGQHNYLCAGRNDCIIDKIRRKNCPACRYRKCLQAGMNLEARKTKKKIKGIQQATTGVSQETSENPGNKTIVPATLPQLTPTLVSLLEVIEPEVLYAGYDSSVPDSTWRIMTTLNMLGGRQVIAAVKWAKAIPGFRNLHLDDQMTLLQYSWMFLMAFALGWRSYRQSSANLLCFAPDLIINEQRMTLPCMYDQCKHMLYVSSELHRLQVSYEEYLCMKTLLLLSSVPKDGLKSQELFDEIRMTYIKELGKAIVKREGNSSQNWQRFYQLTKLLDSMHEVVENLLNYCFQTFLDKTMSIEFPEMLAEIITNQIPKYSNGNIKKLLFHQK

SMILES | activation
CCN(CC)C(=S)SSC(=S)N(CC)CC | 3.99% (inactive)
c1ccc2[nH]c(-c3cscn3)nc2c1 | -3.88% (inactive) and -4.87% (inactive)
COC(=O)[C@H](Cc1ccccc1)NC(=O)[C@@H](N)CC(=O)O (H-Asp-Phe-OMe) | -0.956% (inactive) and -8.82% (inactive)
N[C@@H](Cc1cc(I)c(Oc2cc(I)c(O)c(I)c2)c(I)c1)C(=O)O | -13.7% (inactive)
COc1cc(OC)c(C(=O)CCCN2CCCC2)c(OC)c1 | 4.51% (inactive)
CC(=O)N1CCN(c2ccc(OC[C@H]3CO[C@](Cn4ccnc4)(c4ccc(Cl)cc4Cl)O3)cc2)CC1 | 3.09% (inactive)
Cc1cc(O)c2c(c1)C(=O)c1cc(O)cc(O)c1C2=O | -3.03% (inactive) and -5.65% (inactive)
O=c1c(O)c(-c2ccc(O)cc2O)oc2cc(O)cc(O)c12 | -17.5% (inactive)
Nc1ccc(S(N)(=O)=O)cc1 | 9.11% (inactive)
CCCCC(CC)COC(=O)C(C#N)=C(c1ccccc1)c1ccccc1 (stereo not drawn) | -1.93% (inactive)
CCc1nc(N)nc(N)c1-c1ccc(Cl)cc1 | 6.7% (inactive) and -0.85% (inactive)
Nc1nc(Cl)nc2c1ncn2[C@H]1C[C@H](O)[C@@H](CO)O1 | -6.36% (inactive)
COc1c2occc2cc2ccc(=O)oc12 | 1.93% (inactive) and -3.63% (inactive)
